A short description of test [1]: antimalarial activity against Dd2 strain (AID 2302;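 active = growth inhibition above 50% at the single 2 µM test dose, taken to imply half-maximal potency below 2 µM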;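 also: 0% = DMSO untreated growth and 100% = chloroquine plus artemisinin killed control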). The following applies: P. falciparum Dd2 in RBCs, LDH growth readout, 72 h; at 2 µM; active compounds read high.
Test [2] in a line: HepG2 cytotoxicity, primary screen, cytotoxicity control for P. falciparum antimalarial project, cell-based, ATP luminescence (AID 2303;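 active = inhibition above 50%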;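 also: 0% = DMSO wells and 100% = digitonin-killed cells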). The following applies: HepG2 viability, 24-48 h, at 10 µM, active compounds read high.
For test [3], the target named is L-lactate dehydrogenase (Plasmodium falciparum (isolate CDC / Honduras)) (UniProt Q27743). As to the kind of experiment: PfLDH activity inhibition – cell lysate, 3D7 strain, counter-screen for P. falciparum growth inhibition project (AID 2304).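 Also: 0% = vehicle and 100% = reference inhibitor.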 To be noted: P. falciparum 3D7 crude extract, LDH APAD/NBT absorbance; at 2 µM; active compounds read high. On the technique in general: Counterscreens check selectivity or assay interference.

The nature of test [4]: inhibition of 3D7 malaria parasite growth – strain 3D7 (AID 2306).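 Also: 0% = DMSO wells and 100% = chloroquine plus artemisinin control wells.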 The following applies: P. falciparum 3D7 erythrocytic growth, LDH absorbance, 72 h; at 2 µM; active compounds read high.
For test [5], the target named is Calcium-dependent protein kinase 1 (Plasmodium falciparum (isolate 3D7)) (UniProt P62344). As to the kind of experiment: PfCDPK1 kinase inhibitors, biochemical, TCAMS library (AID 1159585; cut-off not given, nearly all actives have IC50 up to about 0.98 µM;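 also: inhibitors leave more ATP so luminescence rises with inhibition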). To be noted: recombinant PfCDPK1, Kinase-Glo ATP depletion luminescence. (In general: Kinase-Glo measures the ATP left after a reaction by luminescence.)
For test [6], the target named is Plasmodium falciparum protein kinase 6 (PK6, PF3D7_1337100) (UniProt Q8IDW1). The experiment in a line: PfPK6 kinase inhibitors, biochemical, TCAMS library (AID 1159586). The following applies: recombinant PfPK6, Kinase-Glo ATP depletion luminescence.
Test [7] has as its target Protein kinase 7 (PK7), Plasmodium falciparum 3D7 (PF3D7_0213400) (UniProt Q7YTF7). As to the kind of experiment: inhibition of Plasmodium PK7 catalytic activity – biochemical, TCAMS antimalarial set, Kinase-Glo luminescence (AID 1159587). The following applies: recombinant PfPK7, Kinase-Glo ATP depletion luminescence.
For test [8], the target named is Calcium-dependent protein kinase 4 (Plasmodium falciparum (isolate 3D7)) (UniProt Q8IBS5). As to the kind of experiment: PfCDPK4 kinase inhibitors, biochemical, TCAMS library (AID 1159588; cut-off not given, nearly all actives have IC50 up to about 0.91 µM). The following applies: recombinant PfCDPK4, Kinase-Glo ATP depletion luminescence.

Each structure is given as a SMILES string. A number with no mark means an inactive call. For part of these data: Results with a measured potency or affinity are listed apart. Calls of active or inactive are those of the source. Unless noted, no rule for the calls is given here.

Sequence of L-lactate dehydrogenase (Plasmodium falciparum (isolate CDC / Honduras)) (Q27743 whole entry, looked up): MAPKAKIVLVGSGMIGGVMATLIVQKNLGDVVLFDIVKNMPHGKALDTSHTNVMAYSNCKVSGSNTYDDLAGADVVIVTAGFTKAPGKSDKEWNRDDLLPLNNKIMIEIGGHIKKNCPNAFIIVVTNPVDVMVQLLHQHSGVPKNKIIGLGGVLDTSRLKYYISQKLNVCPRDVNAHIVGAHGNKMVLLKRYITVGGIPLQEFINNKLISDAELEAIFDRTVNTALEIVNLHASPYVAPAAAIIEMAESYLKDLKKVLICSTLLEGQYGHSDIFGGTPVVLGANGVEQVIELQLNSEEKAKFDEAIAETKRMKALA
Sequence of Plasmodium falciparum protein kinase 6 (PK6, PF3D7_1337100) (Q8IDW1 1-305): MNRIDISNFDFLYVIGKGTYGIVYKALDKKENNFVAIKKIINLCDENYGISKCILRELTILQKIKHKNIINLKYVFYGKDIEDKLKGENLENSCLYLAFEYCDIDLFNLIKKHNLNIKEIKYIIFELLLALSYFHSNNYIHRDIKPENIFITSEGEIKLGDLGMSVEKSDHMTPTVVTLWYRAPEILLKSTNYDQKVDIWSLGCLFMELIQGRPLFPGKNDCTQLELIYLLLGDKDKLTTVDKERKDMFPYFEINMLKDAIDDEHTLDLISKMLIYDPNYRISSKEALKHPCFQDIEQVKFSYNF
Sequence of Calcium-dependent protein kinase 1 (Plasmodium falciparum (isolate 3D7)) (P62344 whole entry, looked up): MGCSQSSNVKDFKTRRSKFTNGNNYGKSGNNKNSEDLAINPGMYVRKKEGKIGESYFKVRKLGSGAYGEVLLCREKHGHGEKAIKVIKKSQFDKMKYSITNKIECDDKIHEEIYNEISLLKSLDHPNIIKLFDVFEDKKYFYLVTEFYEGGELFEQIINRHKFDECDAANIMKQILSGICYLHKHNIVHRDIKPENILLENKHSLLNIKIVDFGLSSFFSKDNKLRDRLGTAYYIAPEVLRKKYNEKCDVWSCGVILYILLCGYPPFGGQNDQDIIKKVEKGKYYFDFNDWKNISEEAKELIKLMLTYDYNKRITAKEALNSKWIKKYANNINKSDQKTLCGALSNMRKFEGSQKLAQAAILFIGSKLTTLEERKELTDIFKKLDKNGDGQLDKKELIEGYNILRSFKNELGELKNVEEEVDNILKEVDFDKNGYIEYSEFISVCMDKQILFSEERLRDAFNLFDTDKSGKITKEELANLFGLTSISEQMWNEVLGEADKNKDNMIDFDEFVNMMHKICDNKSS
Sequence of Protein kinase 7 (PK7), Plasmodium falciparum 3D7 (PF3D7_0213400) (Q7YTF7 1-343): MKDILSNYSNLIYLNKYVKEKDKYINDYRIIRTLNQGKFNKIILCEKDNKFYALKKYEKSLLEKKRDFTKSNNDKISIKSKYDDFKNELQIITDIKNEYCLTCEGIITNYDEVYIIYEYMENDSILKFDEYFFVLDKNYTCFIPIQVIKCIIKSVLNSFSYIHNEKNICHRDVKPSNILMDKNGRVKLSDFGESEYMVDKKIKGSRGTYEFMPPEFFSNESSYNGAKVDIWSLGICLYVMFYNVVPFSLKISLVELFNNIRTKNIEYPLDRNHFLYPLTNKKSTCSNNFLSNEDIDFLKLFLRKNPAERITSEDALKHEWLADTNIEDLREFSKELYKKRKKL
Sequence of Calcium-dependent protein kinase 4 (Plasmodium falciparum (isolate 3D7)) (Q8IBS5 whole entry, looked up): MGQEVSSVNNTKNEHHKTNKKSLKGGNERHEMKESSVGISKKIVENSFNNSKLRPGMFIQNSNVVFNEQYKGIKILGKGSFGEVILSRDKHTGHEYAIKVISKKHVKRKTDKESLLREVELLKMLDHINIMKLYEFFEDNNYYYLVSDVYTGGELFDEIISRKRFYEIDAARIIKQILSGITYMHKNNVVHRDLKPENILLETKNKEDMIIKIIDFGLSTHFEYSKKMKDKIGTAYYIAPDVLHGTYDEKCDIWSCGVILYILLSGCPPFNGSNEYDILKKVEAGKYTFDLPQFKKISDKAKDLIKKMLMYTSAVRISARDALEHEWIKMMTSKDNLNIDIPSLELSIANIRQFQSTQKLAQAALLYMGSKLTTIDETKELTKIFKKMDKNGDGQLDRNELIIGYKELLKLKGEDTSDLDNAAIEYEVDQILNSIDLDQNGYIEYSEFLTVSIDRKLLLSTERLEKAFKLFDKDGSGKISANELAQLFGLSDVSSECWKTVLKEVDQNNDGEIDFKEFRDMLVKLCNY

One may read the inhibition as the relative decrease from the control value, in per cent. In the case of `COc1ccc2nccc([C@@H](O)CN3CCC(NCc4cc5ccccc5o4)CC3)c2c1`, the growth inhibition in test [1] is 72% (active); in test [4], 96% (active). Moreover, the inhibition is 17% in test [2] and 4% in test [3]. The outcome in test [5], in test [6], in test [7] and in test [8] was inactive.
Turning to `O=c1cc(NCC2(CNCc3cn(Cc4ccccc4)c4ccccc34)CCCCC2)[nH]c2ccccc12`, the values for the growth inhibition in test [1] and in test [4] were 56% (active) and 100% (active), respectively. In addition, the inhibition in test [2] was 27%; in test [3], 1%. In addition, the outcome in test [5], in test [6], in test [7] and in test [8] was inactive.
Turning to `CC(C)Cn1cc(C2CCN(CCN3CCC(CNC(=O)c4ccc(NC(=O)c5cc(Cl)cc(Cl)c5)cc4)CC3)CC2)c2ccccc21`, the values for the growth inhibition in test [1] and in test [4] were 96% (active) and 91% (active), respectively. In addition, the inhibition in test [2] was 53% (active); in test [3], -2%. Moreover, the result in test [5], in test [6], in test [7] and in test [8] was inactive.
Consider `c1ccc(COc2ccc(Nc3ncnc4cnc(-c5ccc(CNc6cccnc6)o5)cc34)cc2)cc1`, for which the figures for the growth inhibition in test [1] and in test [4] were 19% and 96% (active), respectively. Further, the inhibition in test [2] was 2%; in test [3], 3%. Moreover, the outcome in test [5], in test [6], in test [7] and in test [8] was inactive.
`O=S(=O)(c1c(Cl)cc(Cl)cc1Cl)N1CCCCC(c2ccc(F)c(F)c2)=N1`: the results for the growth inhibition in test [1] and in test [4] were 65% (active) and 87% (active), respectively. The inhibition was 5% in test [2] and -1% in test [3]. For the same compound, the result in test [5], in test [6], in test [7] and in test [8] was inactive.
Turning to `O=C(Nc1cccc(OC2CCN(Cc3ccccc3)CC2)c1)c1ccc(Cl)c(Cl)c1`, the growth inhibition is 45% in test [1] and 101% (active) in test [4]. Moreover, the inhibition in test [2] is 16%; in test [3], -4%. In addition, the outcome in test [5], in test [6], in test [7] and in test [8] was inactive.
Consider `CCOc1c(CNCCCNc2nc3ccccc3[nH]2)cc(Br)cc1OC`, for which the growth inhibition was 0% in test [1] and 99% (active) in test [4]. In addition, the inhibition is 29% in test [2] and 2% in test [3]. Also, the outcome in test [5], in test [6], in test [7] and in test [8] was inactive.
For the compound `CCCCNCc1ccc(-c2nc(CN(Cc3ccc(Cl)c(Cl)c3)C(=O)CN(C)C)cs2)cc1`, the growth inhibition in test [1] was 51% (active); in test [4] it was 100% (active). The inhibition is 36% in test [2] and 7% in test [3]. Moreover, the result in test [5], in test [6], in test [7] and in test [8] was inactive.
With `Cc1cccc(-c2cccc(CNc3nc(NCCc4ccc(O)cc4)nc(N4CCNCC4)n3)c2)c1`, the growth inhibition in test [1] is -3%; in test [4] it was 84% (active). Moreover, the inhibition was 50% (active) in test [2] and 0% in test [3]. The result in test [5], in test [6], in test [7] and in test [8] was inactive.
With `CCOc1ccc(C=CC(=O)Nc2ccc3nc(N4CCOCC4)cc(C)c3c2)cc1OC`, the growth inhibition in test [1] is 23%; in test [4] it was 92% (active). For the same compound, the values for the inhibition in test [2] and in test [3] were 14% and 5%, respectively. For the same compound, the result in test [5], in test [6], in test [7] and in test [8] was inactive.
`NCC(=O)NC12CC3CC(CC(C3)C1)C2`: the values for the growth inhibition in test [1] and in test [4] were -4% and 87% (active), respectively. For the same compound, the values for the inhibition in test [2] and in test [3] were 15% and -2%, respectively. Further, the outcome in test [5], in test [6], in test [7] and in test [8] was inactive.
In the case of `Cc1ccc(C(=O)N2CCN(Cc3nccs3)CC2)cc1`, the figures for the growth inhibition in test [1] and in test [4] were -2% and 86% (active), respectively. Further, the figures for the inhibition in test [2] and in test [3] were -6% and 0%, respectively. In addition, the result in test [5], in test [6], in test [7] and in test [8] was inactive.
Consider `CC(=O)c1cc(N2CCCC2)ccc1N`, for which the growth inhibition in test [1] and in test [4] was 97% (active) each time. Further, the inhibition in test [2] is 1%; in test [3], -2%. In addition, the result in test [5], in test [6], in test [7] and in test [8] was inactive.
Consider `Clc1cc(Nc2ncnc3cc(C#C[C@H]4CCCN4)sc23)cc2[nH]c(Cc3ccccc3)nc12`, for which the figures for the growth inhibition in test [1] and in test [4] were 57% (active) and 91% (active), respectively. The inhibition is 29% in test [2] and 1% in test [3]. Also, the result in test [5], in test [6], in test [7] and in test [8] was inactive.
Take `CC(C(=O)N1CCCC1)N1CCN(C(c2ccccc2)c2ccccc2)CC1` (stereo not drawn): the growth inhibition in test [1] was 56% (active); in test [4], 82% (active). Moreover, the inhibition in test [2] was -2%; in test [3] it was 3%. Also, the result in test [5], in test [6], in test [7] and in test [8] was inactive.
`O=C(C=Cc1ccc(Cl)c(Cl)c1)NCCCCCN1CCC(CCCNS(=O)(=O)c2ccc(F)cc2)CC1`: the figures for the growth inhibition in test [1] and in test [4] were 20% and 93% (active), respectively. Also, the inhibition in test [2] is 52% (active); in test [3], 4%. The result in test [5], in test [6], in test [7] and in test [8] was inactive.
With `CN1CCCC(CN2CCN(Cc3cccc(-c4cccc(-c5nc6ccccc6[nH]5)c4)c3)CC2)C1` (stereo not drawn), the growth inhibition in test [1] was 99% (active); in test [4], 100% (active). The inhibition was 45% in test [2] and -8% in test [3]. Besides, the outcome in test [5], in test [6], in test [7] and in test [8] was inactive.
Consider `CC1(C)N=C(N)N=C(N)N1OCOc1cc(Cl)c(Cl)cc1Cl`, for which the values for the growth inhibition in test [1] and in test [4] were 98% (active) and 96% (active), respectively. The inhibition in test [2] was 66% (active); in test [3] it was -3%. Also, the outcome in test [5], in test [6], in test [7] and in test [8] was inactive.
For `Cc1sc2nc(CN3CCCC3)nc(-n3c(NCCO)nc4ccccc43)c2c1C`, the growth inhibition is 11% in test [1] and 96% (active) in test [4]. Also, the inhibition in test [2] is 19%; in test [3] it was -2%. Besides, the result in test [5], in test [6], in test [7] and in test [8] was inactive.
In the case of `Cc1cccc(Nc2nc3nonc3nc2Nc2cccc(Cl)c2Cl)c1C`, the growth inhibition is 95% (active) in test [1] and 91% (active) in test [4]. The inhibition was 88% (active) in test [2] and 2% in test [3]. For the same compound, the outcome in test [5], in test [6], in test [7] and in test [8] was inactive.
For `CCn1ccc2c(N3CCCCS3(=O)=O)cc(C(=O)N[C@@H](Cc3ccccc3)[C@H](O)CNC(C)(C)c3cccc(C(F)(F)F)c3)cc21`, the results for the growth inhibition in test [1] and in test [4] were 98% (active) and 97% (active), respectively. For the same compound, the inhibition in test [2] is 6%; in test [3] it was -4%. Besides, the outcome in test [5], in test [6], in test [7] and in test [8] was inactive.

The values above are taken from PubChem BioAssay.
